The text below walks through data of PubChem BioAssay (NCATS).

Test [1] has as its system Zika virus NS2B-NS3 protease (unlinked complex). Nature of the test: Primary screen GU Rhodamine qHTS for Zika virus inhibitors: Unlinked NS2B-NS3 protease assay (AID 1347159). Note: nearly all actives have a fitted effect of over 60% in size. In outline: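 Noncovalent NS2B hydrophilic domain–NS3 protease domain complex (25 nM) preincubated 15 min at room temperature with compounds (up to 114 microM) in 10 mM Tris-HCl pH 8.0, 0.01% Tween 20; 1.5 microM Rhodamine110 substrate added, fluorescence change over 15 min fitted to Hill equation.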

Test [2] deals with Zika virus NS2B-NS3 protease (linked construct). Nature of the test: Primary screen NINDS Rhodamine qHTS for Zika virus inhibitors (AID 1347160). Note: nearly all actives have a fitted effect of over 55% in size. Put shortly:
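Purified linked NS2B-NS3 protease (NS2B hydrophilic domain joined to NS3 protease by flexible linker), 25 nM in 10 mM Tris-HCl pH 8.0, 0.01% Tween 20. Compounds titrated, 15 min preincubation at room temperature; 1.5 microM Rhodamine110 substrate, FITC fluorescence change over 15 min.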
(In general: In qHTS, concentration-response curves come from the screen itself.)

Results filed as inconclusive are left out. Calls of active or inactive are those of the source. Calls come from the whole dose curve; as a rule, active = well fitted inhibition curve with a large enough effect; inconclusive = small, poorly fitted or top-dose-only effect; inactive = no such curve, though single readings can be large or run the other way.
Potency is the fitted concentration of half-maximal effect.

As for `C[C@@H]1O[C@@H](O[C@H]2[C@H](O)[C@@H](C(=O)O)O[C@@H](O[C@H]3CC[C@@]4(C)C(CC[C@]5(C)C4CC=C4C6CC(C)(C)CC[C@]6(C(=O)O)CC[C@]45C)C3(C)C)[C@@H]2O[C@@H]2OC[C@@H](O)[C@H](O)[C@H]2O)[C@H](O)[C@H](O)[C@H]1O` (stereo not given in full), the Potency in test [1] is 8.91 µM (active); in test [2], 3.1 µM (active).

For the compound `CC(C)CC1NC(=O)C(C)NC(=O)C(CC(C)C)OC(=O)CCCNC1=O` (stereo not given), the Potency entry in test [1] and in test [2] was “inactive” throughout.

Turning to `Cc1c(CN2CCN(C(=O)C(C)O)CC2)sc2c(N3CCOCC3)nc(-c3cnc(N)nc3)nc12` (stereo not given), the Potency result in test [1] and in test [2] was “inactive” in each case.

Consider `CC(C)(C)NS(=O)(=O)c1cncc(-c2cc(F)c3nc(N)nn3c2)c1`, for which the Potency result in test [1] and in test [2] was “inactive” in each case.

Consider `NC(=O)c1cccc2cn(-c3ccc(C4CCCNC4)cc3)nc12` (stereo not given), for which the Potency entry in test [1] and in test [2] was “inactive” each time.

`Cc1cccc(C)c1OCc1cc(C(=O)N2CCC(c3ccncc3)CC2)no1`: the Potency entry in test [1] and in test [2] was “inactive” each time.

`CC(CCC1(O)OC2CC3C4CCC5CC(O[C@@H]6O[C@H](CO)[C@@H](O)[C@H](O)[C@H]6O[C@@H]6O[C@@H](C)[C@H](O)[C@@H](O)[C@H]6O)C(O)CC5(C)C4CCC3(C)C2C1C)CO[C@@H]1O[C@H](CO)[C@@H](O)[C@H](O)[C@H]1O` (stereo not given in full): the Potency result in test [1] and in test [2] was “inactive” in each case.

Turning to `COc1cc(C(=O)O)ccc1OC1OC(CO)C(O)C(O)C1O` (stereo not given), the Potency result in test [1] and in test [2] was “inactive” throughout.

As for `O=C1C=CC2OC(c3ccccc3)C(O)C2O1` (stereo not given), the Potency result in test [1] and in test [2] was “inactive” throughout.

Consider `C=C1CC2C(C)(CCC(=O)O)C(C(C)(C)O)CCC2(C)C2C(=O)OC(C)(C(=O)OC)C(=O)C12C` (stereo not given), for which the Potency entry in test [1] and in test [2] was “inactive” in each case.
